Measured values reported in PubChem BioAssay AID1898 (National Center for Advancing Translational Sciences (NCATS), 2009).
Some of the results follow. Results filed as inconclusive are left out. A number with no mark means an inactive call. Calls follow the shape of the dose curve; as a rule, active = well fitted curve in the direction sought with a large enough effect; inconclusive = small, poorly fitted or top-dose-only effect, or another doubt; inactive = no such curve, though single readings can be large or run the other way.

test: Secondary assay for Activators of Human Pyruvate Kinase M2 isoform - Cell Titer Glo cytotoxicity assay; conditions: HeLa viability, CellTiter-Glo ATP luminescence, 24 h; series mostly up to 57.5 µM; activity change, negative = cytotoxicity: at the top concentration; also: % of control where 0% means no effect
Method: NIH Chemical Genomics Center [NCGC] Matthew G. Vander Heiden, M.D., Ph.D. [Harvard Medical School, 77 Avenue Louis Pasteur, Boston, MA 02115] MLPCN Grant: 1 R03 MH085679-01 NCGC Assay Overview: We have identified a series of activators of the M2 isoform of human pyruvate kinase. The assay described here examines the cytotoxicity of these compounds by measuring the total ATP content of Hela cells after 24 hrs of exposure to compound.
Assay Protocol: 500 Hela cells/ 4ul in media (DMEM with high glucose, 10% FBS, 1x Pen Strep, 1x NEAA) were dispensed into a white solid 1536-microwell plate with a Thermo Multidrop. The plates were incubated at 37 degrees Celsius for 24 hours. The cells were then treated with compounds using the Kalypsys pin tool, delivering 23 nl of test compounds and the control doxorubicin. The plates were then incubated for an additional 24 hours at 37 degrees C after which 4 ul of Promega Cell-Titer Glo was dispensed using the Thermo Multidrop. The plates were incubated at room temperature for 10 min before reading luminescence on the Perkin Elmer ViewLux with images collected with 2x binning and a 5 sec exposure time.

SMILES	activity change, negative = cytotoxicity [%]
O=C(NCc1cccs1)C1CCN(S(=O)(=O)c2ccc3c(c2)OCCO3)CC1	7.05
CN(C)N=Nc1ccc2nc[nH]c2c1	-5.89
Cn1c2cc(B(O)O)sc2c2cnn(Cc3ccccc3F)c(=O)c21	5.07
O=S(=O)(NCC1CN(S(=O)(=O)c2ccc3c(c2)OCCO3)C1)c1c(F)cccc1F	7.45
O=S(=O)(NCCCCCCNS(=O)(=O)c1c(F)cccc1F)c1ccc2c(c1)OCCO2	-2.79
CSc1nc2ccc(S(=O)(=O)N3CCc4ccccc43)cc2s1	-25.9
O=C(c1c(F)cccc1F)N1CCN(S(=O)(=O)c2ccc3c(c2)OCCO3)CC1	-20.9
O=C(NCc1ccccn1)c1c(O)c2c([nH]c1=O)CCCC2	1.11
CC(=O)c1cc(C#N)c(SCC(=O)Nc2nccs2)nc1C	-6.98
Cc1cc2c(s1)c1cnn(Cc3c(F)cccc3Cl)c(=O)c1n2C	0.849
Cc1ccc(Cn2ncc3c4sc(C)cc4n(C)c3c2=O)c(C)c1	-8.1
O=S(=O)(NC1CCN(S(=O)(=O)c2ccc3c(c2)OCCO3)CC1)c1c(F)cccc1F	-10.7
